Experimental data from PubChem BioAssay AID1159580 (chemical genetic matrix, 2015).
About 2,000 (36%) of roughly 5,500 compounds were called active. Inconclusive results (about 18%) are left out. Rule as the data show it: active = normalized growth mostly below about 0.91 (no sharp cut-off); inconclusive = no clear call, values can overlap the other calls; inactive = mostly above about 0.92. The list shows a part of the results.

Assay: chemical genetic growth profiling, strain panel (AID 1159580);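 also: tested at 20 µM; growth read once vehicle control cultures reached saturation at 30 °C; 1 = growth at the plate median or of vehicle wells; lower values mean less growth of the strain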
Conditions: growth OD

Measured: normalized growth

CN(C)C=Nc1nc2c(s1)CCc1ccccc1-2
active: S. cerevisiae deletion strains, locus YEL061C, strain CIN8, stronger effect = lower value 0.878 | S. cerevisiae deletion strains, locus YHR030C, strain SLT2, stronger effect = lower value 0.477 | S. cerevisiae deletion strains, locus YLR085C, strain ARP6, stronger effect = lower value 0.622 | S. cerevisiae deletion strains, locus YLR262C, strain YPT6, stronger effect = lower value 0.811 | S. cerevisiae deletion strains, locus YML094W, strain GIM5, stronger effect = lower value 0.798 | S. cerevisiae deletion strains, locus YNL298W, strain CLA4 (second series), stronger effect = lower value 0.825 | S. cerevisiae deletion strains, locus YPL055C, strain LGE1, stronger effect = lower value 0.799 | S. cerevisiae deletion strains, locus YPL241C, strain CIN2, stronger effect = lower value 0.819 | S. cerevisiae deletion strains, locus YPR135W, strain CTF4, stronger effect = lower value 0.635
inactive: S. cerevisiae deletion strains, locus YAL013W, strain DEP1, stronger effect = lower value 0.953 | S. cerevisiae deletion strains, locus YBR229C, strain ROT2, stronger effect = lower value 0.975 | S. cerevisiae deletion strains, locus YDL101C, strain DUN1, stronger effect = lower value 0.964 | S. cerevisiae deletion strains, locus YDR150W, strain NUM1, stronger effect = lower value 0.934 | S. cerevisiae deletion strains, locus YGR078C, strain PAC10, stronger effect = lower value 0.989 | S. cerevisiae deletion strains, locus YHR087W, strain rtc3, stronger effect = lower value 1.01 | S. cerevisiae deletion strains, locus YJL187C, strain SWE1, stronger effect = lower value 0.972 | S. cerevisiae deletion strains, locus YJR043C, strain POL32, stronger effect = lower value 0.994 | S. cerevisiae deletion strains, locus YJR075W, strain HOC1, stronger effect = lower value 0.957 | S. cerevisiae deletion strains, locus YLR039C, strain RIC1, stronger effect = lower value 0.794 | S. cerevisiae deletion strains, locus YLR058C, strain SHM2 (second series), stronger effect = lower value 0.989 | S. cerevisiae deletion strains, locus YMR219W, strain ESC1, stronger effect = lower value 0.991 | S. cerevisiae deletion strains, locus YMR263W, strain SAP30, stronger effect = lower value 0.977 | S. cerevisiae deletion strains, locus YNL153C, strain GIM3, stronger effect = lower value 0.968 | S. cerevisiae deletion strains, locus YNL322C, strain KRE1, stronger effect = lower value 0.994 | S. cerevisiae deletion strains, locus YNR030W, strain Alg12, stronger effect = lower value 0.899 | S. cerevisiae strains, strain wild type, stronger effect = lower value 0.997
